Assay results taken from PubChem BioAssay.
A number with no mark means an inactive call. Activity calls are given as the source filed them. Cut-off read from the data, not from the text of the source: active = inhibition above about 44%; inactive = the rest.

Each compound was assayed against Steroidogenic factor 1 (Homo sapiens) (UniProt Q13285) (assay: SF1 (NR5A1) inverse agonists, counter-screen for LRH-1 inverse agonist project, cell-based, luminescence, high throughput (AID 651614;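 note: cells cotransfected with StAR promoter reporter and SF1 expression vector; 0% = vehicle on cells with receptor and 100% = vehicle on cells lacking receptor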)). Settings: cell-based SF1 luciferase reporter, at 3.6 µM, stronger effect = higher value.
Steroidogenic factor 1 (Homo sapiens), sequence (Q13285 whole entry, looked up): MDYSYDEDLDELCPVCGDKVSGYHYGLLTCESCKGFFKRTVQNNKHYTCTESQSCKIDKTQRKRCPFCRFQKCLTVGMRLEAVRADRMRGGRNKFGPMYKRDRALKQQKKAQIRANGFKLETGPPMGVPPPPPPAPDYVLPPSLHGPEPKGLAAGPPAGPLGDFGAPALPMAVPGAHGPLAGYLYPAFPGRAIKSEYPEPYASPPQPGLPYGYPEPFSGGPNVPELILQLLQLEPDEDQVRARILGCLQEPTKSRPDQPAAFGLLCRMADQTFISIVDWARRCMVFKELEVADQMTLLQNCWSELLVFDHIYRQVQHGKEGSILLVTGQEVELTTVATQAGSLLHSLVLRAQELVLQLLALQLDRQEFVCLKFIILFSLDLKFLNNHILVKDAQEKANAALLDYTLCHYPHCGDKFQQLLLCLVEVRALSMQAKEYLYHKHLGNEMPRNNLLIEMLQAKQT
With `CCCOc1ccc(Cn2cnc3ccccc32)cc1` the inhibition was 52.4% (active). For `O=C(Cn1cc(COc2ccc(C(=O)c3ccccc3)cc2)nn1)c1ccc(O)cc1`, the inhibition was 57% (active). For `COc1ccccc1N1CCN(C(=O)C2c3ccccc3Oc3ccccc32)CC1`, the inhibition was 33.4%. Work on `CS(=O)(=O)N1CCc2cc(-c3csc(NC(=O)Cc4cccs4)n3)ccc21` yielded an inhibition of 39.9%. With `C=CC[n+]1c(-c2ccc(Cl)cc2Cl)csc1Nc1c(C)n(C)n(-c2ccccc2)c1=O` the inhibition was 61% (active). For `O=C(Nc1cccc2ncccc12)c1ccc([N+](=O)[O-])o1`, the inhibition was 64.4% (active). For `COc1cc(/C=C2/SC(=Nc3ccc(O)cc3)NC2=O)ccc1O`, the inhibition was 43.5% (active). `N#CCc1ccc(OCCCN2CCC(C(O)(c3ccccc3)c3ccccc3)CC2)cc1` gave an inhibition of 27.8%. With `CCn1c2ccccc2c2cc(/C=N/n3c(-c4cc(C)[nH]n4)n[nH]c3=S)ccc21` the inhibition was 31.7%. For `Cc1onc(-c2c(F)cccc2Cl)c1C(=O)Nc1cccc2nsnc12`, the inhibition was 49.8% (active). `COc1ccc(O)c(/C=N/Nc2nc(Nc3ccccc3)nc(-n3nc(C)cc3C)n2)c1` showed an inhibition of -41.8%. With `COc1ccccc1N1CCN(C(=O)CSc2nc3ccccc3o2)CC1` the inhibition was 35.1%. For `Cc1cccc(NC(=O)CSc2nc3[nH]ncc3c(=O)[nH]2)c1C`, the inhibition was 52.2% (active). With `Cc1cc2ccccn2c1C(=O)c1cccc([N+](=O)[O-])c1` the inhibition was 42%. With `CCc1ccccc1NC(=O)CSc1nnc([C@@H](NC(=O)OC(C)(C)C)C(C)C)o1` the inhibition was 45.9% (active).
